Measurements reported in PubChem BioAssay (NCI).
Compounds without any hit were thinned out: in the full panel of roughly 83,000, 20% have a hit.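 Compound tested at a single concentration for 48 hours in 96-well plates; a percent growth value below 10 was scored as active.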 Values without a mark were called inactive. Active and inactive are the calls of the source.

Experiments:
Experiment in all cases: NCI-60 one-dose screen, 48 h (100 = growth as untreated, 0 = no growth, -100 = all killed)
Conditions in all cases: 10 µM unless noted
NCI-H23 lung = system: NCI-H23 lung
NCI-H322M lung = system: NCI-H322M lung
HOP-62 NSCLC = system: HOP-62 NSCLC
NCI-H460 lung = system: NCI-H460 lung
HOP-92 NSCLC = system: HOP-92 NSCLC
NCI-H522 lung = system: NCI-H522 lung
A549/ATCC NSCLC = system: A549/ATCC NSCLC
786-0 renal = system: 786-0 renal
COLO 205 colon = system: COLO 205 colon
NCI-H226 lung = system: NCI-H226 lung

| SMILES | growth (NCI-H23 lung) | growth (NCI-H322M lung) | growth (HOP-62 NSCLC) | growth (NCI-H460 lung) | growth (HOP-92 NSCLC) | growth (NCI-H522 lung) | growth (A549/ATCC NSCLC) | growth (786-0 renal) | growth (COLO 205 colon) | growth (NCI-H226 lung) |
| --- | --- | --- | --- | --- | --- | --- | --- | --- | --- | --- |
| COc1ccc(C2=N[C@@H](Cc3ccccc3)C(=O)Nc3ccsc32)cc1 | 53.7% | 89.8% | 66% | 51.7% | 61.4% | -13.4% (active) | 43.2% | 66.6% | 35.6% |  |
| Nc1cc2nc3ccccc3nc2cc1N | 77.3% |  | 80.4% | 95.7% | 97.8% | 79.8% |  | 102% | 106% |  |
| COC(=O)[C@@]1(O)C[C@H]2O[C@]1(C)n1c3ccccc3c3c4c(c5c6ccccc6n2c5c31)C(=O)NC4 |  | -33.6% (active) | -59.3% (active) | -72.8% (active) | -44.3% (active) | -59.2% (active) | -39.7% (active) | -89.5% (active) | -66.6% (active) | -63.1% (active) |
| COc1cc(/C=N/C2=C(C#N)C(c3ccco3)c3c(c4cc(C)ccc4oc3=O)O2)cc(OC)c1OC (stereo not given) |  | 100% | 87.3% | 103% | 59.4% | 40.3% | 99.5% | 92.5% | 118% | 86.3% |
| CC[C@H](C)[C@H](NC(=O)[C@H]1CCCCN1C)C(=O)N(C)[C@H](CCc1nc(C(=O)N[C@@H](Cc2ccccc2)C[C@H](C)C(=O)OC)cs1)C(C)C |  | 40.9% | 14.3% | 6.43% (active) | 12.9% | -14.6% (active) | 17% | 7.3% (active) | -64.1% (active) | 28.6% |
| OCc1ccc2c(c1)OCO2 |  | 104% | 93.5% | 103% | 97.3% | 90.8% | 92.5% | 104% | 108% | 94.6% |
| Oc1c(CCl)cc(Cl)cc1CCl |  | 123% | 95.1% | 108% | 92.8% | 105% | 116% | 114% | 109% | 98.8% |
| CC[C@H](C)[C@H](NC(=O)NC(C)(C)C)C(=O)N(C)[C@H](C[C@@H](OC(C)=O)c1nc(C(=O)N[C@@H](Cc2ccccc2)C[C@H](C)C(=O)OC)cs1)C(C)C |  | 44.4% | 12.4% | 1.65% (active) | 17.3% | 14.4% | 19.1% | -7.51% (active) | -53.8% (active) | 16.3% |
| CN(CCCCN(C)CCOS(C)(=O)=O)CCOS(C)(=O)=O |  | 105% | 84.7% | 35.2% | 86.3% | 81.3% | 78.9% | 100% | 74.2% | 75% |
| O=C1Nc2ccccc2C2c3cccn3-c3ccccc3CN12 (stereo not given) |  | 91.5% | 34.5% | 43.7% | 29.7% | -7.83% (active) | 34.4% | 66.3% | 39.5% | 78.2% |
| COc1ccc(NC([Se])=NC23CC4CC(CC(C4)C2)C3)cc1 |  | 3.73% (active) | -0.819% (active) | -8.63% (active) | -6.73% (active) | -32.6% (active) | -0.959% (active) | -42.1% (active) | -32.1% (active) | -32.7% (active) |
| O=C(Nc1ccc(Cl)cc1)Nc1nccs1 |  |  | 31.7% | 21% | 38.6% | -32.3% (active) |  | 56.8% | 3.09% (active) | 69.9% |
| O=C1C=C2C(=CCOC2O)O1 (stereo not given) |  |  | 59.6% | 71.1% | -22.2% (active) | -79.9% (active) | 71.6% | 47.1% | -87.3% (active) | 34.4% |
| C[S+]1C=Cc2ccccc2C1c1ccc(Cl)cc1 (stereo not given) |  | 99.5% | 126% | 99.6% | -54.5% (active) | 18.9% | 78.9% | 111% | 114% | 85.1% |
| O=C(O)C(Cl)(Cl)C(F)(F)F |  | 106% | 111% | 102% | 95.1% | 102% | 106% | 99.1% | 124% | 106% |
